# From PubChem BioAssay (NCATS)
# A number with no mark means an inactive call. Records with an inconclusive call do not appear. Where a call stands in place of a potency, no number is given. Calls of active or inactive are those of the source. Unless noted, calls come from the whole dose curve; as a rule, active = well fitted curve in the direction sought with a large enough effect; inconclusive = small, poorly fitted or top-dose-only effect, or another doubt; inactive = no such curve, though single readings can be large; an effect the other way counts as inactive or inconclusive.
# How the values were obtained:
# [1] = target: Glucocorticoid receptor (Homo sapiens) (UniProt P04150); assay: GR-EFC Redistribution (AID 451; calls by dose curve; note: potency is the fitted concentration of half-maximal effect); details: CHO-K1 GR-EFC translocation, beta-gal luminescence, 2 h
# Chain of Glucocorticoid receptor (Homo sapiens) (P04150 whole entry, looked up, the tested form may be a part): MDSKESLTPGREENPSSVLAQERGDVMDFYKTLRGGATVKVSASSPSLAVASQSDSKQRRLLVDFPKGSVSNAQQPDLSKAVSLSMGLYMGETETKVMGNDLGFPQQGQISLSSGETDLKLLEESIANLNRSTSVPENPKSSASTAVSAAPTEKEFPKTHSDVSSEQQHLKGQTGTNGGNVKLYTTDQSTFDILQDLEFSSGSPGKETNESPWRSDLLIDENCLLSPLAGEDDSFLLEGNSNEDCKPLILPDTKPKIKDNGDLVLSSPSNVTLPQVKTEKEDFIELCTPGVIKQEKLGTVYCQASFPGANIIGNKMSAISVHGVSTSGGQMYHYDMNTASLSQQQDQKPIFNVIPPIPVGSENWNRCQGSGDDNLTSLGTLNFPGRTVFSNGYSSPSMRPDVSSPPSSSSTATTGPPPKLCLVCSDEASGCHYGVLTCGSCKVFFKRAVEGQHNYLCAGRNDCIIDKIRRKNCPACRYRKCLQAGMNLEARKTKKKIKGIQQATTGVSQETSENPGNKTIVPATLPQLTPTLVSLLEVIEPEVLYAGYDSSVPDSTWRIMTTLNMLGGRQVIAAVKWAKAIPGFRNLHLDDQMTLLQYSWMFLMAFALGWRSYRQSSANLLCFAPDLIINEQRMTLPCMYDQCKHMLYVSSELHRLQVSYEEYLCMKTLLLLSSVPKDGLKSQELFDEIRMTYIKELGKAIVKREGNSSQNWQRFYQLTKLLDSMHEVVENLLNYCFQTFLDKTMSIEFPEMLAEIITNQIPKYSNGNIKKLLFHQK
# Procedure, shortened: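 CHO-K1 cells expressing nuclear EA and GR-ED fragments of b-gal; compounds titrated up to 46 uM final, 2 h at 37 C. GR nuclear translocation read as complemented b-gal luminescence after 1 h RT detection.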
# [2] = target: Cytochrome P450 3A4 (Homo sapiens) (UniProt P08684); assay: qHTS Assay for Activators of Cytochrome P450 3A4 (AID 885); note: nearly all actives have a fitted effect of over 65% in size
# Chain of Cytochrome P450 3A4 (Homo sapiens) (P08684 whole entry, looked up): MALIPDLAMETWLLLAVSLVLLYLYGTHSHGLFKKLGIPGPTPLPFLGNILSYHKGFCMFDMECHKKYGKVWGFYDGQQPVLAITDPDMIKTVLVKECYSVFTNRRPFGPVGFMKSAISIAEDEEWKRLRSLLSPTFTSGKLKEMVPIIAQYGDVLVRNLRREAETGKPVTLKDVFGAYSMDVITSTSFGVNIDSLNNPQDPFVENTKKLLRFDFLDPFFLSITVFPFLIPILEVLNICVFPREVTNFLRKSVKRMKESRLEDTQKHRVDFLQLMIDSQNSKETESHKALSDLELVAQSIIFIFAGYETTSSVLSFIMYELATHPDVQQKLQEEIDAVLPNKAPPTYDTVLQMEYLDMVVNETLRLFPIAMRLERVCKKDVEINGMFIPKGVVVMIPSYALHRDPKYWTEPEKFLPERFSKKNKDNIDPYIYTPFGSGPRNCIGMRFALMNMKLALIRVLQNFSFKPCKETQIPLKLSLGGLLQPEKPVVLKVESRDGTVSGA
# Procedure, shortened: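 CYP3A4 activity: Luciferin-PPXE O-dealkylation, 25uM substrate, 200mM KPO4, RT throughout. Read-out is luciferase luminescence; higher values reflect activation.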
# [3] = target: Ubiquitin carboxyl-terminal hydrolase 1 (Homo sapiens) (UniProt O94782); assay: Inhibitors of USP1/UAF1: Pilot qHTS (AID 504865);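 note: rhodamine fluorescence freed from ubiquitin-rhodamine substrate followed over time; top concentration of the series differs between compounds; nearly all actives have a fitted effect of over 35% in size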
# Chain of Ubiquitin carboxyl-terminal hydrolase 1 (Homo sapiens) (O94782 whole entry, looked up): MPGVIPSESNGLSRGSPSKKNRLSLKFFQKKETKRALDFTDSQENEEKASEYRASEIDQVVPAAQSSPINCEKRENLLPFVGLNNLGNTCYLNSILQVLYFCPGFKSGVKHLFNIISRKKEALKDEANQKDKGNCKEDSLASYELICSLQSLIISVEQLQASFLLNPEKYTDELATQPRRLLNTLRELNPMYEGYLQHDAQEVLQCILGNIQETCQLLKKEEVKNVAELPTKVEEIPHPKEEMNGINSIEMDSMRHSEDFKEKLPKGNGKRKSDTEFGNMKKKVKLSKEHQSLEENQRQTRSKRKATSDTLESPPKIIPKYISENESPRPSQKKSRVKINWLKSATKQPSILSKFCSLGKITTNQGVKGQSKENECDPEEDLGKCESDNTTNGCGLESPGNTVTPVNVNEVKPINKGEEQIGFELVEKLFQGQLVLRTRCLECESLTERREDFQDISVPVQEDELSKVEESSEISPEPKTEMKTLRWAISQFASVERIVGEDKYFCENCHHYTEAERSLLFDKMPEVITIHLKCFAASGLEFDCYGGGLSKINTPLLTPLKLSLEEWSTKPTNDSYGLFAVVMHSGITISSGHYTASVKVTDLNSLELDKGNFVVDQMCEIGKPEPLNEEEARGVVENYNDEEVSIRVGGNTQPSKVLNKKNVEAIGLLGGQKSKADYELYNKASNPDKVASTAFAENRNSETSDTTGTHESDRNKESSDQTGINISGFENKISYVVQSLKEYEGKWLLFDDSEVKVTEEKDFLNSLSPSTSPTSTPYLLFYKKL
# Procedure, shortened: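 In 50mM HEPES pH 7.8 containing 0.5mM EDTA, 1mM TCEP, 0.1 mg/ml BSA and 0.01% Tween-20, 1nM USP1/UAF1 is exposed to compound for 15 min, then Ub-Rho (150nM final) is added and fluorescence is read over time.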
# [4] = target: DNA dC->dU-editing enzyme APOBEC-3G (Homo sapiens) (UniProt Q9HC16); assay: qHTS for inhibitors of Vif-A3G interactions: Validation (AID 588379)
# Chain of DNA dC->dU-editing enzyme APOBEC-3G (Homo sapiens) (Q9HC16 whole entry, looked up): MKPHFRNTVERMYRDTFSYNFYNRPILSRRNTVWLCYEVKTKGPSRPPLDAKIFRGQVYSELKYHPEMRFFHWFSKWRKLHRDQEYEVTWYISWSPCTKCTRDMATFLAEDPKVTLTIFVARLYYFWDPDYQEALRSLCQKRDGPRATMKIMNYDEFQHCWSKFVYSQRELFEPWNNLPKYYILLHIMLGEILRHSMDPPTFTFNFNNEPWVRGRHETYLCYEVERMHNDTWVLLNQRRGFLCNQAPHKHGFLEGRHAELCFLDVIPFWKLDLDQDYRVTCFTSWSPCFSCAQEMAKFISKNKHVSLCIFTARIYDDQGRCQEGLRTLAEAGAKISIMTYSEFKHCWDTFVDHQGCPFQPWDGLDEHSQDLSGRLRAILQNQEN
# Procedure, shortened: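 Yellow fluorescence (Ex 488, Em 500-530) of Vif-coexpressing HeLa A3G-eYFP cells, scanned by Acumen cytometer, reports blocked A3G degradation. Cells plated at 700/well overnight at 37 deg C before compound addition, then a further overnight compound incubation at 37 deg C.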
# [5] = tested on: Zika virus NS2B-NS3 protease; assay: Primary screen GU AMC qHTS for Zika virus inhibitors (AID 1347154); note: nearly all actives have a fitted effect of over 70% in size; note: potency is the fitted concentration of half-maximal effect
# Procedure, shortened: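 Unlinked Zika NS2B hydrophilic domain–NS3 protease complex at 25 nM in 10 mM Tris-HCl pH 8.0, 0.01% Tween 20, with an AMC peptide substrate. Fluorescence change (340/450 nm) over 15 min at room temperature, normalized to controls, fitted to 4-parameter Hill.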
# [6] = target: Glucocorticoid receptor (Homo sapiens) (UniProt P04150); assay: GR-GFP Redistribution (AID 450;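 active = compounds whose dose series gives a full or clear partial fitted curve of increased nuclear translocation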; note: potency is the fitted concentration of half-maximal effect); details: U2OS GR-GFP nuclear translocation, laser cytometry, 2 h
# [7] = target: Mitogen-activated protein kinase 10 (Mus musculus) (UniProt Q61831); assay: JNK3 AlphaScreen Assay (AID 530; active = well fitted curve in either direction with a large enough effect, not every such curve was filed as active;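 note: kinase came from lysate of stimulated human HepG2 cells; signal reports phosphorylation of biotinylated GST-cJun 1-79 at Ser73 with 10 µM ATP; series mostly up to about 57 µM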)
# Procedure, shortened: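 Activity was read by AlphaScreen after JNK3-containing HepG2 lysate (cytokine pre-activated) phosphorylated biotinylated GST-cJun with 10 uM ATP at room temperature. Phospho-Ser73 cJun antibody with Protein-A acceptor beads provided detection.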
# [8] = target: 3',5'-cyclic-AMP phosphodiesterase 4B (Homo sapiens) (UniProt Q07343); assay: qHTS Assay for Inhibitors of PDE-IV (AID 607; active = well fitted activation curve with a large enough effect in the main read-out, with a control signal flat, not every such curve was filed as active)
# Chain of 3',5'-cyclic-AMP phosphodiesterase 4B (Homo sapiens) (Q07343 whole entry, looked up): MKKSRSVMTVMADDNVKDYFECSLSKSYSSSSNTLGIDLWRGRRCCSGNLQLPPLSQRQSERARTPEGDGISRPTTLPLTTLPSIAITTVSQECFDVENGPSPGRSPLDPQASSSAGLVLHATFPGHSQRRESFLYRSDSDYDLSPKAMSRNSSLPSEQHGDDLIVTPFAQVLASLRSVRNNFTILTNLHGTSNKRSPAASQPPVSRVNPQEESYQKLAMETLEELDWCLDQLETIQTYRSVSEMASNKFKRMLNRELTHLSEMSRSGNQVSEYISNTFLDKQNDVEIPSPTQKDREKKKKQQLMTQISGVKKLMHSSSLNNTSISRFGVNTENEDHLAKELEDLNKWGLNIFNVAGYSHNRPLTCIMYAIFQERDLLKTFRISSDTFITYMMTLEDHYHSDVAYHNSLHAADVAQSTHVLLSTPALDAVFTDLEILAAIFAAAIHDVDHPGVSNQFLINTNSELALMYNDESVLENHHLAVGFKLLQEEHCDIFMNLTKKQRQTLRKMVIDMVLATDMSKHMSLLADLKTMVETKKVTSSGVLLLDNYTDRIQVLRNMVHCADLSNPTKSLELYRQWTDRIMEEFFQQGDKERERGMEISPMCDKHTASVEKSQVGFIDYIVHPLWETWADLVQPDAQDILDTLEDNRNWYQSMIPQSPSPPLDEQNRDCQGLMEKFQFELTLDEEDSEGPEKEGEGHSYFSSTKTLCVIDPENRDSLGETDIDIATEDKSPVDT
# Procedure, shortened: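 ACTOne HEK293 cells carry a modified cAMP-gated CNG channel and express endogenous PDE4; plated 1000 cells/well, compounds up to 22.9 uM final. Membrane-potential dye fluorescence (ex 535/em 590) was read; parental cells received 10 uM forskolin + 100 uM RO 20-1724.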
# [9] = Confirmatory screen GU Rhodamine qHTS for Zika virus inhibitors qHTS (AID 1347157); note: nearly all actives have a fitted effect of over 70% in size; note: potency is the fitted concentration of half-maximal effect
# Procedure, shortened: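 Buffer 10 mM Tris-HCl pH 8.0, 0.01% Tween 20. Unlinked protease 25 nM; compound preincubation 15 min, RT, protected from light. Substrate Rhod110, 1.5 microM; ~15% conversion in 15 min.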
# [10] = ZIKV-mCherry secondary qHTS for Zika virus inhibitors (AID 1347158); note: top concentration of the series differs between compounds
# Procedure, shortened: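 Percent infection is the share of Hoechst-identified Vero nuclei with mCherry signal above 450 RFU (3 SD over negative controls). Cells were infected with recombinant ZIKV-mCherry at MOI 1 after compound addition and imaged 48–72 h later.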
# [11] = tested on: Zika virus NS2B-NS3 protease (linked); assay: 384 well plate NINDS AMC confirmatory qHTS for Zika virus inhibitors (AID 1347163); note: potency is the fitted concentration of half-maximal effect; nearly all actives have a fitted effect of over 50% in size
# Procedure, shortened: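 Fluorescence at 355/460 nm was read after 25 minutes of cleavage of 30 microM Ac-VKTGKR-AMC at room temperature, in the dark. Before substrate addition, compounds (up to 1 mM final) sat ~15 minutes with 5, 30 or 60 nM linked protease. Signals were normalized to no-enzyme and no-inhibitor wells.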
# [12] = Confirmatory screen NINDS Rhodamine qHTS for Zika virus inhibitors (AID 1347161); note: nearly all actives have a fitted effect of over 60% in size; note: potency is the fitted concentration of half-maximal effect
# Procedure, shortened: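 Rhodamine110-peptide cleavage (1.5 µM substrate) by 25 nM linked NS2B-NS3 enzyme at pH 8.0 (Tris, Tween 20), after 15 min RT preincubation with compounds; 15-min fluorescence change normalized to controls and Hill-fitted.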
# [13] = Confirmation and Secondary Assay for Modulators of Hemoglobin Beta Chain Splicing at IVS2 654 locus (AID 910);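 note: HeLa cells stably carrying EGFP split by mutant beta-globin IVS2-654 intron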
# Procedure, shortened: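 HeLa cells stably expressing EGFP interrupted by β-globin IVS2-654 intron, seeded overnight in Opti-MEM/2% FCS, then treated 2 days at 37 °C. Restored splicing read as total peak GFP intensity per well by laser scanning cytometry (488 nm excitation, 500–520 nm emission); 500 nM antisense PNA as control.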
# [14] = Confirmation and Secondary Assay for Modulators of Hemoglobin Beta Chain Splicing at IVS2 705 locus (AID 930);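 note: HeLa cells stably expressing the EGFP-705 splicing reporter; GFP fluorescence per well restored by corrected splicing of the IVS2-705 intron in EGFP; series mostly up to about 46 µM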
# Procedure, shortened: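 Assay measures total GFP intensity per well in HeLa EGFP-705 cells after 2 days with compound; mis-splicing normally truncates EGFP, so fluorescence indicates corrected splicing.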
# [15] = target: Cytochrome P450 3A4 (Homo sapiens) (UniProt P08684); assay: qHTS Assay for Inhibitors and Substrates of Cytochrome P450 3A4 (AID 884); note: potency is the fitted concentration of half-maximal effect; nearly all actives have a fitted effect of over 50% in size
# Procedure, shortened: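 Luminescent readout of luciferin produced by CYP3A4 (20 nM) dealkylation of Luciferin-PPXE, 25 uM (its KM). NADPH-driven reaction ran 60 min at RT after 10 min compound preincubation; data scaled to 57 uM ketoconazole as 100% inhibition.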
# [16] = Tertiary RLuc qRT-PCR qHTS assay for Zika virus inhibitors (AID 1347169); note: top concentration of the series differs between compounds; nearly all actives have a fitted effect of over 55% in size
# Procedure, shortened: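 Vero, 1,000 cells/well, o/n 37 C; cpd pinned in DMSO; ZIKV-RLuc Cambodian, MOI 1-2, 48-72 h 37 C; live-cell RLuc substrate, lum read at 1-1.5 h.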
# [17] = qHTS for Inhibitors of the vitamin D receptor (VDR): Hit Validation using a Texas Red Assay (AID 602201); details: VDR coregulator binding, Texas Red fluorescence polarization; agonist-bound VDR ligand-binding domain; note: potency is the fitted concentration of half-maximal effect
# Procedure, shortened: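 Fluorescence polarization with 1.5 uM VDR-LBD, LG19078 and 7 nM Texas Red (final). After 2 hours at ambient temperature, read at Ex 595 nm/Em 615 nm.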
smiles,measurement,setting,value
O=[N+]([O-])c1ccc2cn[nH]c2c1,Potency,[1],> 46 µM
same,Potency,[2],inactive
same,Potency,[3],inactive
same,Potency,[4],inactive
same,Potency,[5],inactive
C[C@@]12CC[C@@H]3c4ccc(O)cc4C[C@H](CCCCCCCCCS(=O)CCCC(F)(F)C(F)(F)F)[C@H]3[C@@H]1CC[C@@H]2O (some centres undefined),Potency,[6],> 46 µM
same,Potency,[1],> 46 µM
same,Potency,[7],inactive
same,Potency,[8],inactive
same,Potency,[4],inactive
same,Potency,[5],inactive
CC(C)c1ccc(NC(=O)c2ccc3c(O)c(S(=O)(=O)c4ccccc4)c(=O)[nH]c3c2)cc1,Potency,[9],17.8 µM (active)
same,Potency,[10],inactive
same,Potency,[11],282 µM (active)
CCOC(=O)c1ccc(CN(Cc2ccccc2C)S(=O)(=O)c2ccc(F)c(C(=O)Nc3cccc(OC)c3)c2)cc1,Potency,[9],inactive
same,Potency,[12],inactive
Cc1c(C(=O)NN2CCCCC2)nn(-c2ccc(Cl)cc2Cl)c1-c1ccc(I)cc1,Potency,[3],inactive
same,Potency,[4],inactive
same,Potency,[5],inactive
COc1ccc2cc(C(C)C(=O)O)ccc2c1 (centres undefined),outcome,[13],inactive
same,outcome,[14],inactive
same,Potency,[5],inactive
CCc1nn2c(=O)cc(COC(=O)c3ccccc3NC(=O)c3ccc(C(C)(C)C)cc3)nc2s1,Potency,[9],inactive
O=C(/C=C\c1ccc(O)c(O)c1)O[C@@H](Cc1ccc(O)c(O)c1)C(=O)O,Potency,[6],> 46 µM
same,Potency,[1],> 46 µM
same,Potency,[4],inactive
same,Potency,[5],4.74 µM (active)
CC(C)Oc1cccc(-n2c(CCc3c[nH]c4ccc(Br)cc34)nc3ccccc3c2=O)c1,Potency,[6],> 46 µM
same,Potency,[1],> 46 µM
same,Potency,[7],inactive
same,Potency,[15],3.98 µM (active)
same,Potency,[2],inactive
same,Potency,[4],inactive
same,Potency,[5],inactive
COC(=O)c1ccc([C@H]2Nc3ccc(S(=O)(=O)Nc4cccc(C)c4)cc3[C@H]3C=CC[C@H]32)cc1,Potency,[9],25.1 µM (active)
same,Potency,[10],inactive
same,Potency,[12],25.1 µM (active)
same,Potency,[11],141 µM (active)
same,Potency,[16],inactive
COc1cc2c(cc1OC)-c1cc3nc4ccccc4nc3n1C(C)(C)C2,Potency,[6],> 46 µM
same,Potency,[1],> 46 µM
same,Potency,[4],inactive
same,Potency,[17],12.6 µM (active)
same,Potency,[5],inactive
